Our source for the growth values is PubChem BioAssay (NCI).

Molecules are shown by their SMILES. The panel holds about 83,000 compounds, 20% with a hit somewhere; the sample as a whole holds those more often.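 Interpretation: 100, growth as untreated; towards 0, rising growth inhibition; 0, no net growth; 0 to -100, cell death. Compounds scoring below 10 were considered active.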 A number with no mark means an inactive call. Active and inactive are the calls of the source.

Some test systems named below: SR leukemia; OVCAR-8 ovarian; OVCAR-5 ovarian; OVCAR-4 ovarian; SK-OV-3 ovarian; IGROV1 ovarian; OVCAR-3 ovarian; NCI/ADR-RES ovarian; HS 578T breast.
Common to all, as to assay: NCI-60 one-dose screen, 48 h (100 = growth as untreated, 0 = no growth, -100 = all killed)
Conditions in all cases: 10 µM unless noted

For the molecule `O=S(=O)(O)CCl`, the growth in the experiment with SR leukemia was 84.9%; in the experiment on OVCAR-8 ovarian it was 100%; with OVCAR-5 ovarian it was 98.3%; with OVCAR-4 ovarian it was 105%; with SK-OV-3 ovarian, 107%; in the experiment with IGROV1 ovarian, 106%. For the same molecule, the growth in the experiment on OVCAR-3 ovarian is 106%; in the experiment with NCI/ADR-RES ovarian, 103%.
Take `C=C1C(=O)O[C@H]2[C@H](O)[C@@H](C)CCC/C(C)=C/CC[C@@]3(C)O[C@@H]3C[C@@H]12`: the growth in the experiment with SR leukemia was 94.3%; in the experiment on OVCAR-8 ovarian, 88.7%; in the experiment with OVCAR-5 ovarian it was 95.8%; in the experiment on OVCAR-4 ovarian it was 103%; in the experiment on SK-OV-3 ovarian, 96.8%; in the experiment on OVCAR-3 ovarian it was 72.6%. For the same molecule, the growth is 98.4% in the experiment with HS 578T breast and 97.6% with NCI/ADR-RES ovarian.
Take `Nc1c(C(=O)Nc2cccc(Cl)c2Cl)sc2nc3c(cc12)C(=O)CCC3`: the growth in the experiment with SR leukemia was 95.6%; with OVCAR-8 ovarian it was 114%; in the experiment on OVCAR-5 ovarian, 99.1%; in the experiment on OVCAR-4 ovarian, 104%; in the experiment on SK-OV-3 ovarian, 24.2%; in the experiment on IGROV1 ovarian, 72.8%. Moreover, the growth was 95.6% in the experiment on OVCAR-3 ovarian, 88.2% in the experiment on HS 578T breast and 73.4% with NCI/ADR-RES ovarian.
As to `COc1cc(Cn2c(SCC(=O)Nc3ccc(Cl)cc3)nc3ccccc3c2=O)cc(OC)c1OC`, the growth was 46.9% in the experiment on SR leukemia; 62.9% with OVCAR-8 ovarian; 82.2% with OVCAR-5 ovarian; 53.4% in the experiment on OVCAR-4 ovarian; 68.2% in the experiment with SK-OV-3 ovarian; 41.6% in the experiment on IGROV1 ovarian. Also, the figures for the growth in the experiment on HS 578T breast and in the experiment with NCI/ADR-RES ovarian were 7.73% (active) and 51.9%, respectively.
For the molecule `CC(=O)Nc1ccc(S(=O)(=O)N2C(=O)CCC2C(=O)Nc2ccccc2)cc1` (stereo not drawn), the growth in the experiment on SR leukemia was 28%; in the experiment on OVCAR-8 ovarian, 40.4%; in the experiment on OVCAR-5 ovarian it was 58.4%; with OVCAR-4 ovarian, 39.9%; in the experiment on SK-OV-3 ovarian, 57.5%; in the experiment on IGROV1 ovarian it was 28.9%. The growth in the experiment with OVCAR-3 ovarian is 28.1%; in the experiment on NCI/ADR-RES ovarian it was 41.5%.
Take `COc1cc(C2C3=C(COC3=O)Nc3c2ccc2c3CCCC2)cc2c1OCO2` (stereo not drawn): the growth in the experiment with SR leukemia was 7.47% (active); in the experiment with OVCAR-8 ovarian, 15.9%; in the experiment on OVCAR-5 ovarian, 42.8%; with OVCAR-4 ovarian it was 38%; in the experiment with SK-OV-3 ovarian it was -8.93% (active); with IGROV1 ovarian it was 44.7%. In addition, the results for the growth with OVCAR-3 ovarian, in the experiment with HS 578T breast and with NCI/ADR-RES ovarian were -53.1% (active), 81.8% and 3.82% (active), respectively.
`COc1ccc(/C=c2\sc3n(c2=O)C2C(NN=3)N(C)C(=O)N2C)cc1` (stereo not drawn): the growth in the experiment with SR leukemia is -10.6% (active); in the experiment with OVCAR-8 ovarian, 35%; with OVCAR-5 ovarian, 54.9%; with OVCAR-4 ovarian, 51.2%; in the experiment with IGROV1 ovarian it was 40%; with OVCAR-3 ovarian, -3.86% (active). Further, the values for the growth in the experiment on HS 578T breast and in the experiment with NCI/ADR-RES ovarian were 8.08% (active) and 10.4%, respectively.
For `COc1cccc(-n2cc(-c3nc(Cl)c4ccccc4n3)nn2)c1`, the growth in the experiment with SR leukemia was 97.9%; with OVCAR-8 ovarian, 109%; in the experiment with OVCAR-5 ovarian, 109%; in the experiment with OVCAR-4 ovarian it was 98.7%; with SK-OV-3 ovarian, 117%; with IGROV1 ovarian, 96.5%. In addition, the growth in the experiment on OVCAR-3 ovarian is 105%; in the experiment with HS 578T breast, 110%; in the experiment on NCI/ADR-RES ovarian, 97.4%.
Consider `CC1CCN(C(=O)CSc2nc3sc4c(c3c(=O)[nH]2)CCCC4)CC1`, for which the growth in the experiment on SR leukemia was 85.5%; in the experiment on OVCAR-8 ovarian it was 102%; in the experiment on OVCAR-5 ovarian it was 102%; in the experiment with OVCAR-4 ovarian, 108%; with SK-OV-3 ovarian, 103%; with IGROV1 ovarian, 87.7%. In addition, the figures for the growth in the experiment on OVCAR-3 ovarian, with HS 578T breast and in the experiment on NCI/ADR-RES ovarian were 116%, 113% and 109%, respectively.
Consider `O=C(CN1CCOCC1)Nc1ccc(-c2nc3ccccc3s2)cc1`, for which the growth was 102% in the experiment on SR leukemia; 102% with OVCAR-8 ovarian; 93.4% in the experiment with OVCAR-5 ovarian; 101% in the experiment with OVCAR-4 ovarian; 121% in the experiment with SK-OV-3 ovarian; 106% with IGROV1 ovarian. The growth in the experiment on OVCAR-3 ovarian was 96.3%; in the experiment on HS 578T breast, 110%; with NCI/ADR-RES ovarian it was 105%.
Regarding `COc1ccc2c(c1)C(=O)/C(=C/c1ccc(O)cc1)O2`, the growth is 74.1% in the experiment on SR leukemia; 93.1% with OVCAR-8 ovarian; 103% in the experiment with OVCAR-5 ovarian; 85.2% with OVCAR-4 ovarian; 104% in the experiment with SK-OV-3 ovarian; 48.7% in the experiment on OVCAR-3 ovarian. The growth in the experiment with HS 578T breast was 73.5%; in the experiment on NCI/ADR-RES ovarian, 104%.
Consider `CCC(c1ccc(OC)cc1)C(CC)c1ccc(O)c(CN2CCCC2)c1` (stereo not drawn), for which the growth was -43% (active) in the experiment with SR leukemia; 36.7% in the experiment with OVCAR-8 ovarian; 63% in the experiment with OVCAR-5 ovarian; 31.7% in the experiment on OVCAR-4 ovarian; 34.5% in the experiment on SK-OV-3 ovarian; 20.3% with OVCAR-3 ovarian. The growth in the experiment with HS 578T breast was 12.4%; in the experiment with NCI/ADR-RES ovarian, 18.7%.
As for `O=C1CCCCC=C1C[N+](=O)[O-]`, the growth is 2.57% (active) in the experiment on SR leukemia; 86.8% with OVCAR-8 ovarian; 104% in the experiment on OVCAR-5 ovarian; 94.9% in the experiment with OVCAR-4 ovarian; 99.1% in the experiment with SK-OV-3 ovarian; 91.6% in the experiment on IGROV1 ovarian. Further, the growth with OVCAR-3 ovarian is 61%; with HS 578T breast it was 107%; in the experiment with NCI/ADR-RES ovarian it was 101%.
For `O=c1[nH]c(CN2CCN(c3ccccc3F)CC2)nc2sc3c(c12)CCC3`, the growth is 94.8% with SR leukemia; 101% with OVCAR-8 ovarian; 96.8% in the experiment with OVCAR-5 ovarian; 112% with OVCAR-4 ovarian; 96.5% in the experiment with SK-OV-3 ovarian; 84.7% in the experiment with IGROV1 ovarian. The growth with OVCAR-3 ovarian was 118%; in the experiment on HS 578T breast it was 121%; with NCI/ADR-RES ovarian it was 111%.
Take `CC1=NN2C(=NC3=C(CCC/C3=C\c3ccc(Cl)cc3)C2c2ccc(Cl)cc2)S1` (stereo not drawn): the growth with SR leukemia is 64.5%; in the experiment on OVCAR-8 ovarian, 90.2%; in the experiment with OVCAR-5 ovarian, 103%; in the experiment on OVCAR-4 ovarian it was 86.8%; in the experiment on SK-OV-3 ovarian it was 115%; with IGROV1 ovarian it was 103%. For the same molecule, the growth with OVCAR-3 ovarian is 108%; in the experiment with HS 578T breast, 101%; with NCI/ADR-RES ovarian, 106%.
